Here are results for eight compounds from PubChem BioAssay (NCATS).

Inconclusive results are not listed. A number with no mark means an inactive call. The source made the active and inactive calls. The call rests on the fitted dose curve; in most records, active means well fitted inhibition curve with a large enough effect; inconclusive means small, poorly fitted or top-dose-only effect; inactive means flat fitted curve, though single readings scatter.
On the % scale 0 is the no-effect control and ±100 the full control effect; potency means the concentration at half of the fitted maximal effect.

The target of the assay is Voltage-gated inwardly rectifying potassium channel KCNH2 (Homo sapiens) (UniProt Q12809). Briefly: qHTS Assay for Small Molecule Inhibitors of the Human hERG Channel Activity (AID 588834).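 Further: lower thallium flux fluorescence means stronger hERG block; nearly all actives have a fitted effect of over 50% in size.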 On activity change, negative = inhibition: top concentration of the series differs between compounds. The conditions noted are these: U2OS BacMam hERG, FluxOR thallium flux fluorescence; series mostly up to 46.1 µM; activity change, negative = inhibition: at the top concentration. The gist of the method: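 U2OS cells BacMam-transduced with hERG, 2000 cells/well, compound ~10 min at 37 °C before stimulation buffer. FluxOR thallium flux fluorescence read kinetically on FDSS; decrease indicates block; AC50 from Hill fits.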
Sequence of Voltage-gated inwardly rectifying potassium channel KCNH2 (Homo sapiens) (Q12809 whole entry, looked up): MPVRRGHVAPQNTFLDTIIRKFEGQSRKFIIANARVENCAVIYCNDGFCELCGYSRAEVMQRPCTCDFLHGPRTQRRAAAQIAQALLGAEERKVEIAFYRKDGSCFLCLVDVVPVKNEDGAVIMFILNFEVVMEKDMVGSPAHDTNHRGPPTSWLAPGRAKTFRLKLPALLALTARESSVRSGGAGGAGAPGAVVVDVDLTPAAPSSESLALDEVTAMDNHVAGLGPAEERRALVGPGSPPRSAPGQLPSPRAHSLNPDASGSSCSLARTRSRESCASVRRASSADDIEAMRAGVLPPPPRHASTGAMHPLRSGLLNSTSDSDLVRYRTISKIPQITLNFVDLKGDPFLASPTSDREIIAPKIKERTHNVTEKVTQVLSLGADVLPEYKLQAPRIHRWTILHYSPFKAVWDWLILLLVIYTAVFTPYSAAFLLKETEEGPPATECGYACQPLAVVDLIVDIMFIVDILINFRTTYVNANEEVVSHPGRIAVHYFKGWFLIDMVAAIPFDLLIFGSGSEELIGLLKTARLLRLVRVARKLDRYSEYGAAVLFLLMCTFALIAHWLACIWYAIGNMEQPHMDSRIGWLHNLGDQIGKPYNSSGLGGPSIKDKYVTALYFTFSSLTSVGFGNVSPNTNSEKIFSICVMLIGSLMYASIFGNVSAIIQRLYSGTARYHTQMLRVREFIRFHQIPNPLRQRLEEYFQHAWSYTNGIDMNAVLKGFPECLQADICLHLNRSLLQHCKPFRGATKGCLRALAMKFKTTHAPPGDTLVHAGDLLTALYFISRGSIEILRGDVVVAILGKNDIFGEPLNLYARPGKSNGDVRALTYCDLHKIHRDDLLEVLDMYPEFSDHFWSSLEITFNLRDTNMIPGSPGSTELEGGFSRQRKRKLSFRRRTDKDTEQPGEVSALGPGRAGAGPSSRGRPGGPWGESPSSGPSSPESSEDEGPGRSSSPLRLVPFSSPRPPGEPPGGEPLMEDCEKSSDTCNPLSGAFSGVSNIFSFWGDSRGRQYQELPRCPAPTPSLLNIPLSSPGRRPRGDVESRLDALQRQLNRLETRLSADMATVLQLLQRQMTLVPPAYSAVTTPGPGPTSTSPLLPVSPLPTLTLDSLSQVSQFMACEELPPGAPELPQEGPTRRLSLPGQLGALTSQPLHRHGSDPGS
Turning to `CO/N=C(\C(=O)N[C@@H]1C(=O)N2C(C(=O)[O-])=C(C[n+]3ccc(N)n3CCO)CS[C@H]12)c1csc(N)n1`, the “activity change, negative = inhibition” value is 13.6%. With `CC1(C)S[C@@H]2[C@H](N3C(=O)C(c4ccccc4)NC3(C)C)C(=O)N2[C@H]1C(=O)O` (stereo partly drawn), the “activity change, negative = inhibition” value was -1.22%.

As for `NC(=O)c1cc[n+](CC2=C(C(=O)O)N3C(=O)[C@@H](NC(=O)C(c4ccccc4)S(=O)(=O)[O-])[C@H]3SC2)cc1` (stereo partly drawn), the “activity change, negative = inhibition” value is 4.95% [at 20.6 µM]. As for `C=C[C@]1(C)C[C@@H](OC(=O)CSCCN(CC)CC)[C@]2(C)[C@H](C)CC[C@]3(CCC(=O)[C@H]32)[C@@H](C)[C@@H]1O`, the Potency was 2.24 µM (active).

`C=CC[N@@+]12CC[C@@]34c5ccccc5N5/C=C6/[C@H]7C[C@H]8[C@@]9(CC[N@@+]8(CC=C)C/C7=C/CO)c7ccccc7N(/C=C(/[C@@H](C[C@@H]31)/C(=C\CO)C2)[C@H]54)[C@@H]69`: the “activity change, negative = inhibition” value was 5.19% [at 20.6 µM]. On the same count and under the same terms, the value for `O=C1C2CC3CC1CC(O)(C3)C2` was 4.5%.

Regarding `CN1CCCC(CN2c3ccccc3Sc3ccccc32)C1` (stereo not drawn), the Potency was 12.6 µM (active). On to `CO/N=C(\C(=O)N[C@@H]1C(=O)N2C(C(=O)O)=C(CSc3nnnn3C)CS[C@H]12)c1csc(N)n1`, for which the “activity change, negative = inhibition” value was 2.77%.
